# Reference: PubChem BioAssay (NCI)
# The panel holds about 83,000 compounds, 20% with a hit somewhere; the sample as a whole holds those more often.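 For each line, cells grew in 96-well plates with the test compound present at a single concentration for 48 hours.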 Activity calls are given as the source filed them. Rule for the calls: active = growth percent below 10; inactive = the rest.
# Test system: K-562 leukemia
# Assay: NCI-60 one-dose screen, 48 h (100 = growth as untreated, 0 = no growth, -100 = all killed)
# Settings: 10 µM unless noted
row,SMILES,growth
1,COc1ccc(/C=C/C(=O)c2cc(OC)c(OC)c(OC)c2)cc1OCc1cn(Cc2ccc(F)cc2)nn1,7.36% (active)
2,O=C(CCC(=O)OC1CCCC1)OC1CCCC1,96% (inactive)
3,CCN(C(=O)c1cc2ncccc2[nH]1)[C@H]1CCC[C@@H](NCc2cccc(F)c2)C1,105% (inactive)
4,CCCCCCCCCCCCCCCCC(Br)C(=O)O (stereo unspecified),86.1% (inactive)
5,COc1cc2nc(Cl)nc(NCCO)c2cc1OC,105% (inactive)
6,CCOC(=O)C1=C(CSC(=S)N(C2CCCCC2)C2CCCCC2)N(C)C(=O)NC1c1ccccc1 (stereo unspecified),35.2% (inactive)
7,CC1=C(C#N)C(C)(C)C(C#N)=C(C)N1,99.4% (inactive)

# Test system: MALME-3M melanoma
# Assay: as above
# Settings: 10 µM unless noted
row,SMILES,growth
1,CCOC(=O)[C@H](CSSc1ncnc2cc[nH]c12)NC(=O)[C@@H](C)c1ccc2cc(OC)ccc2c1,56.2% (inactive)
2,CC(C)C[C@H](NC(=O)Cn1ccc(NCc2ccccc2)cc1=O)B(O)O,-21.2% (active)
3,COc1ccc(C(=O)c2cc(OC)c(OC)c(OC)c2)cc1/C=C/C(=O)c1ccc(O)cc1,91.6% (inactive)
4,Cc1cccc(NC(=O)c2sc3nc4c(cc3c2N)CCC4)c1C,45.5% (inactive)
5,COc1cc(-c2cc(/C=C3\CCCCC3=O)[nH]n2)cc(OC)c1OC,101% (inactive)
6,COc1cccc(C2CC(=O)Nc3c2c(C)nn3-c2nc3ccccc3[nH]2)c1OC (stereo unspecified),52.3% (inactive)
7,CCNC(=O)C1CCCN1C(=O)C(CCCN=C(N)N)NC(=O)C(CC(C)C)NC(=O)C(CC(C)C)NC(=O)C(Cc1ccc(O)cc1)NC(=O)C(CO)NC(=O)C(Cc1c[nH]c2ccccc12)NC(=O)C(Cc1cnc[nH]1)NC(=O)C1CCC(=O)N1 (stereo unspecified),122% (inactive)
8,COc1ccc(-c2nc3sccn3c2-c2ccnc(NCCCNS(=O)(=O)c3ccc(F)cc3)n2)cc1,12.7% (inactive)
9,CCCCCC(=O)OCc1ccccc1,85.9% (inactive)
10,CN(C)c1nc(N)c(N=O)c(N)n1,118% (inactive)
11,COc1ccc(Cn2cc(COc3cc(/C=C/C(=O)c4cc(OC)c(OC)c(OC)c4)ccc3OC)nn2)cc1,101% (inactive)
12,CCOC(=O)C(Cc1ccccc1)n1c(O)c(C=Nc2ccc(C(=O)OCCN(CC)CC)cc2)sc1=O (stereo unspecified),90.1% (inactive)
13,COc1cc(Cn2c(SCC(=O)Nc3ccc(Cl)cc3)nc3ccccc3c2=O)cc(OC)c1OC,9.48% (active)
14,Cc1ccc(S(=O)(=O)NCCCNc2nccc(-c3c(-c4ccccc4)nc4sccn34)n2)cc1,99.3% (inactive)
15,Cc1cc(-c2ccccc2)c(C)n1Cc1ccc(Cl)cc1,59.4% (inactive)
16,CN(C)c1ccc(C2CC(c3ccccc3)=NN2/C=C2\SC(=O)NC2=O)cc1 (stereo unspecified),89% (inactive)
17,C=C1C(=O)O[C@H]2[C@H]1CC/C(COC(=O)NCCc1ccc(OC)cc1)=C\CC[C@@]1(C)O[C@@H]21,-8.71% (active)
18,O=C(CCCn1c(=O)c2sc3ccccc3c2n2nnc(-c3ccccc3)c12)NCCc1cnc[nH]1,-72.2% (active)
19,O=C1c2ccccc2C(=O)c2c1oc1oc3c(c(=O)c21)c(=O)n(-c1ccccc1)c1ccccc31,42% (inactive)
20,COc1ccc(Cn2c(SC)nc(=O)n(Cc3ccc(Cl)cc3)c2=O)cc1,95.1% (inactive)

row,SMILES,growth
1,COc1cc(CNC(=O)CCSc2nc3ccccc3c(=O)n2Cc2cc(OC)c(OC)c(OC)c2)cc(OC)c1OC,40.9% (inactive)
2,O=C(COc1ccccc1)N1N=C(c2ccc(Cl)cc2)CC1c1c[nH]c2ccccc12 (stereo unspecified),74.1% (inactive)
3,CC(=O)n1cc([C@H]2CC[C@H](c3cn(C(C)=O)c4ccccc34)c3c2[nH]c2ccccc32)c2ccccc21,91.4% (inactive)
4,CCN(CC)CCCC(C)N=c1cc(Nc2cc(=NC(C)CCCN(CC)CC)c3cc(OC)ccc3o2)oc2ccc(OC)cc12 (stereo unspecified),-80.1% (active)
5,CC1(C)OC2COC3(C(=O)O)OC(C)(C)OC3C2O1 (stereo unspecified),109% (inactive)
6,Cc1ccc(Cn2c(-c3nonc3N)nc3ccccc32)cc1,81.6% (inactive)
7,COc1cc2nc(N3CCC[C@@H](NC4=CC(=O)c5ccccc5C4=O)C3)nc(N)c2cc1OC,94.8% (inactive)
8,O=C(Nc1ccc(Cl)cc1)c1cc(-c2ccc(F)cc2)c2sc(=O)[nH]c2n1,4.01% (active)
9,Cc1cc(C)c(S(=O)(=O)N2CCN(c3cc4c(cc3F)c(=O)c(C(=O)O)cn4C3CC3)CC2)c(C)c1,59.7% (inactive)
10,O=C(CCCn1c2c(sc3ccccc32)c(=O)n2nnc(-c3ccccc3)c12)NCCc1cnc[nH]1,-76.1% (active)
11,COc1ccc2c(c1)NC(=O)CN2c1nc(NC2CC2)nc2ccccc12,70.3% (inactive)
12,C=C1C(=O)O[C@H]2[C@H](O)[C@@H](C)CCC/C(C)=C/CC[C@@]3(C)O[C@@H]3C[C@@H]12,72% (inactive)
13,COc1ccc(/C=C/C(=O)c2cc(OC)c(OC)c(OC)c2)cc1OCc1cn(Cc2ccc(F)cc2)nn1,92.1% (inactive)
14,O=C(CCC(=O)OC1CCCC1)OC1CCCC1,102% (inactive)
15,CCN(C(=O)c1cc2ncccc2[nH]1)[C@H]1CCC[C@@H](NCc2cccc(F)c2)C1,92% (inactive)
16,CCCCCCCCCCCCCCCCC(Br)C(=O)O (stereo unspecified),98.3% (inactive)
17,COc1cc2nc(Cl)nc(NCCO)c2cc1OC,94.4% (inactive)
18,CCOC(=O)C1=C(CSC(=S)N(C2CCCCC2)C2CCCCC2)N(C)C(=O)NC1c1ccccc1 (stereo unspecified),71.8% (inactive)
19,CC1=C(C#N)C(C)(C)C(C#N)=C(C)N1,109% (inactive)
